The source of these data is ChEMBL document CHEMBL4513216, “Probing the Open Global Health Chemical Diversity Library for Multistage-Active Starting Points for Next-Generation Antimalarials” (ACS Infect Dis, 2020).

Out of some 65,000 compounds screened, about 2,100 (3.2%) showed an effect of 50% or more. The median lay at about -52%. This excerpt belongs to a sample that is enriched for strong results.

The test system of the assay is Plasmodium falciparum. The assay can be described thus: Screen against P. falciparum Asexual Blood Stage (ABS), at 5uM. Format: functional, Dd2. As to conditions: tested at 5 uM.
As to `Cc1cccc(C(C(=O)N(C)Cc2cc(C)no2)N(C)C)c1` (configuration not stated), the INHIBITION is listed as 49.9%. With `Cc1cnn(CC(C)NCc2csc(-c3ccco3)n2)c1` (configuration not stated), the INHIBITION is given as -84%. With `Cc1ccc(CN(CCCO)Cc2nc3ccccc3[nH]2)s1` the figure was -76.9%; with `CCC(CN1CCCC1)NC(=O)Cc1c(C)[nH]c2cc(C)cc(C)c12` (configuration not stated), 61.6%. Regarding `CCSc1ncc(-c2cc(C3CCC3)nc(N)c2C#N)cn1`, the INHIBITION is listed as -28.9%. As to `CCCC(NC(=O)c1cc(C)c(F)cc1F)c1nnn[nH]1` (configuration not stated), the INHIBITION was -94.1%. With `Cc1ncccc1Oc1nccnc1C1CCCN(C(C)C)C1` (configuration not stated) the figure was -26.3%. With `CC1=N[C@@]2(CC[C@@H]3CN(Cc4ccccc4)C[C@@H]32)C(=O)N1CC1CC1` the figure was 17.7%; with `OC1(CN2CCCCC2)CCN(c2nccc(C(F)(F)F)n2)C1` (configuration not stated), -41.9%. For `CCOc1ccnc(N2CCCN(c3nc(C4CC4)ns3)CC2)n1`, the INHIBITION worked out at 52.1%.

With `Cc1c(CN2CC[C@@H](N3CCC(O)CC3)[C@H](O)C2)[nH]c2ccc(Cl)cc12`, the INHIBITION worked out at 54.6%. `CN1CCN(C2CCN(Cc3nnc(C(C)(C)C)o3)CC2)C1=O`: the INHIBITION is listed as -117%. As to `CCOC(=O)Cc1n[nH]c(-c2cncc(Br)c2)n1`, the INHIBITION is on record as -109%.

Consider `Cc1ccc(CCC(=O)N2CCOCC2)cc1Cl`, for which the INHIBITION is -148%. For `CCCOC1CCCN(c2ccnc(C(=O)NCc3ccco3)c2)C1` (configuration not stated), the INHIBITION stood at 64.2%.

Take `O=C(NCC1CCOC1)Nc1ccc(Oc2ccc(F)cc2)nc1` (configuration not stated): the INHIBITION was found to be 29.4%. As for `COc1cccc(CNc2ccc(F)c(Cl)c2)c1O`, the INHIBITION is on record as -117%. The result for `CCc1nc(CN2CCN(C(=O)C3(C#N)CCCC3)CC2)cs1` reads -79.7%; that for `CC(C1CCN(Cc2ccccc2OC(F)F)CC1)N1CCOCC1` (configuration not stated), 9.39%. With `Cc1occc1C(=O)N1CCCC(c2nncn2C)C1` (configuration not stated) the figure was -65.6%; with `CCn1cc(CNCC(c2ccc(C)s2)N2CCOCC2)cn1` (configuration not stated), 65.7%; with `O=C(Nc1ccnc(OC2CCOC2)c1)c1ccccc1Cl` (configuration not stated), -34.1%. Consider `CC(Nc1cnn(C)c(=O)c1Cl)c1ccc(F)cc1` (configuration not stated), for which the INHIBITION is reported as -75.2%. With `Cc1cnn(CCNCc2c(C)nn(Cc3ccccc3)c2C)c1` the figure was 34.2%.

For `CCN1CCCN(C(=O)c2ccc(NC(=O)CC(C)C)c(C)c2)CC1`, the INHIBITION is -98.5%. `Cc1cc(C)n(C2CN(Cc3ccccn3)C2)n1`: the INHIBITION is reported as -90.2%. With `CCOc1cc(C=Cc2ncc(C(=O)NC)s2)ccc1OC` the figure was 25.6%; with `CNC(=O)C1CCN(C(=O)CCn2cccn2)CC1`, -104%. `CCc1cnc(C)nc1NCCN1CCC(O)CC1`: the INHIBITION amounted to -27.7%. The result for `CNc1cc2c(nn1)CCN(C(=O)c1ccc3c(c1)OCO3)C2` reads -135%; that for `c1nc2c(c(N3CCOCC3)n1)CCNCC2`, -98%; that for `CSc1ccc(C(CN)N2CCc3sccc3C2)cc1` (configuration not stated), 9.08%. On to `COC(=O)CN(C(=O)c1cc(C)c(F)cc1F)c1cccc(C)n1`, for which the INHIBITION is recorded as -97.6%. With `O=C(CCN1CCOC(C(F)(F)F)C1)NCc1cccc(Cl)c1` (configuration not stated) the figure was -53.515%; with `CC1CCN(C(=O)CN(Cc2ccco2)C2CC2)CC1`, -115%. The result for `O=C(c1nn[nH]c1Nc1ccc(Cl)cc1)N1CCCCCC1` reads 23.3%.

`O=C1CC(c2cccnc2)c2c(sc3c2CCCC3)N1` (configuration not stated): the INHIBITION is 29.8%. With `c1ncc2c(n1)CN(Cc1nc(-c3ccoc3)no1)CC2` the figure was 58.7%; with `c1cnnc(N2CCCC2CNCc2nc(-c3ccco3)no2)c1` (configuration not stated), 50.5%; with `CC(=O)NC1CCCN(Cc2ccn(C)c(=O)c2)C1` (configuration not stated), -10.7%. With `CS(=O)(=O)NC[C@H]1Cn2c(-c3ccccc3)cnc2CO1` the figure was -21%; with `COC(=O)N1CCC2(CC1)CC(c1ccccc1)CN(C)C2` (configuration not stated), -17.2%; with `COCCN1CCN(Cc2csc(-c3cnn(C)c3)n2)CC1`, -30.6%. The result for `O=C(c1cc(=O)n(-c2ccccc2)[nH]1)N1CCCC(c2ccn[nH]2)C1` (configuration not stated) reads -22.8%. Consider `CCN(Cc1ccncc1)C(=O)CCn1c(C)cc2ccccc21`, for which the INHIBITION came to 56.5%. As to `CC(Cn1ccnc1)NC(=O)C1(c2ccc(F)cc2)CCCC1` (configuration not stated), the INHIBITION was -16.4%. On to `CCC(NCc1ccccc1)c1ccccc1OCC(=O)NC` (configuration not stated), for which the INHIBITION was 65.6%. The result for `COc1ccc(F)c(CN(CCCn2ccnc2)Cc2ccc(C)s2)c1` reads 39.5%; that for `COC[C@]1(O)CCN(C2CCN(c3ccc(Cl)cc3)CC2)CC1(C)C`, 34.4%. With `COc1ccc(C(CNC(=O)c2c(C)noc2C)N(C)C)cc1` (configuration not stated) the figure was -125%.

As to `O=C1NCC2(CCCN(Cc3ccc(F)cc3)C2)Oc2ccccc21` (configuration not stated), the INHIBITION is recorded as -41%. With `CC(C)(CO)NCc1nn(Cc2ccccc2)nc1-c1ccccc1` the figure was 14.1%; with `COCCN1CCC2(CC1)CC(NC(=O)C(C)C)c1ccccc1O2` (configuration not stated), -12.4%; with `O=C(COc1coc(CN2CCOCC2)cc1=O)Nc1ccc(Cl)cc1`, -117%.

Take `Cc1cc(NCC2CC(=O)Nc3ccccc32)nc(C)n1` (configuration not stated): the INHIBITION was determined as -151%.

Regarding `CC1CCCN(CCNC(=O)c2ccn(-c3ccc(F)cc3)n2)C1` (configuration not stated), the INHIBITION came to 50.2%. In the case of `CC(C)Oc1ncnc2c1CCN(Cc1cccs1)CC2`, the INHIBITION is -52.8%. The result for `CCc1ccc(CN(C)C(=O)C(c2ccccc2F)N(C)C)nc1` (configuration not stated) reads -0.644%.

On to `CN1CCCC1c1cc2cccnc2n1Cc1ccc(F)cc1` (configuration not stated), for which the INHIBITION is 69.9%. The result for `Cc1cccc(-c2nccnc2C2CCCN(C)C2)c1C` (configuration not stated) reads 2.65%; that for `CCN1CCN(C(=O)CCc2c(C)noc2Cl)CC1`, 1.06%; that for `Cc1n[nH]cc1CNCC1(c2ccccc2Cl)CCOCC1`, 57.1%. Consider `Cc1ccoc1C(=O)N1CCCC(c2cc(C(F)(F)F)[nH]n2)C1` (configuration not stated), for which the INHIBITION is listed as -127%. With `COc1cccc(-c2cccc(CN3C[C@H]4CC[C@@H](C3)N(C)C4=O)c2)c1` the figure was 13.1%. The result for `COc1ccc(CNC(C)c2ccc(Cl)c(Cl)c2)c(OC)c1OC` (configuration not stated) reads 66%.

Turning to `CC(Cn1cncn1)NC(=O)N1CC2(CCCC2)c2ccccc21` (configuration not stated), the INHIBITION is on record as -89%.

As to `COc1c(CNCC(O)c2ccccc2)c(C(C)C)nn1C` (configuration not stated), the INHIBITION is given as 0.811%.
